# According to PubChem BioAssay (NCI):
# The panel holds about 79,000 compounds, 15% with a hit somewhere; the sample as a whole holds those more often. Unmarked numbers belong to inactive results. Active and inactive are the calls of the source. Rule as the data show it: active = growth inhibition above about 70%; inactive = the rest.
# How the values were obtained:
# [1] = NCI Yeast Anticancer Drug Screen. Data for the rad52 strain (AID 147);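 also: 0% = growth of vehicle-treated control cultures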; conditions: S. cerevisiae rad52 mutant growth inhibition, stronger effect = higher value
# Procedure, shortened: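 Measured: yeast growth inhibition. System: strain with a defined DNA damage repair alteration. Reference: vehicle-treated control cultures.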
# [2] = NCI Yeast Anticancer Drug Screen. Data for the rad50EPP+ strain (AID 151);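 also: 0% = growth of vehicle-treated control cultures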; conditions: S. cerevisiae rad50 mutant strain, stronger effect = higher value
# Procedure, shortened: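 One strain with a rad50 alteration (rad50EPP+) was compound-treated, its growth then compared to that of vehicle controls.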
# [3] = NCI Yeast Anticancer Drug Screen. Data for the mgt1 strain (AID 153); conditions: S. cerevisiae mgt1 mutant growth inhibition, stronger effect = higher value
# Procedure, shortened: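 After exposure of the mgt1 yeast mutant to compound, growth was measured and reported as inhibition compared with vehicle controls.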
# [4] = NCI Yeast Anticancer Drug Screen. Data for the rad50 strain (AID 155);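 also: 0% = growth of vehicle-only cultures of the same strain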; conditions: S. cerevisiae rad50 strain growth inhibition, stronger effect = higher value
# Procedure, shortened: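 A DNA repair-deficient yeast mutant serves as the test organism; compound-induced growth inhibition is calculated against vehicle-treated cells.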
# [5] = NCI Yeast Anticancer Drug Screen. Data for the mec2-1 strain (AID 157); conditions: S. cerevisiae mec2-1 strain, stronger effect = higher value
# Procedure, shortened: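 Test agents were screened against the mec2-1 yeast strain, with defined DNA repair or cell cycle alteration. Growth was scored as inhibition against vehicle-only controls.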
# [6] = NCI Yeast Anticancer Drug Screen. Data for the rad14 strain (AID 159);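 also: 0% = growth of vehicle-treated control cultures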; conditions: S. cerevisiae rad14 strain growth inhibition, stronger effect = higher value
# Procedure, shortened: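 Vehicle-treated cultures served as the baseline for growth inhibition of a DNA repair-mutant yeast strain exposed to each compound.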
# [7] = NCI Yeast Anticancer Drug Screen. Data for the sgs1 mgt1 strain (AID 161);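 also: 0% = growth of cultures given vehicle only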; conditions: S. cerevisiae sgs1 mgt1 strain, stronger effect = higher value
# Procedure, shortened: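 Test agents were incubated with a DNA-repair-mutant yeast strain. Growth was then read and compared against vehicle-treated controls.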
# [8] = NCI Yeast Anticancer Drug Screen. Data for the CLN2oe strain (AID 163);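 also: 0% = growth of vehicle-only control cultures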; conditions: S. cerevisiae CLN2oe strain, stronger effect = higher value
# Procedure, shortened: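 Here, growth inhibition in a cell-cycle-altered yeast strain after compound exposure was quantified against vehicle control growth.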
# [9] = NCI Yeast Anticancer Drug Screen. Data for the cln2 rad14 strain (AID 165);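 also: 0% = growth equal to vehicle treated cultures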; conditions: S. cerevisiae cln2 rad14 strain, stronger effect = higher value
# Procedure, shortened: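 Growth of compound-exposed yeast (cln2 rad14 genotype) measured and expressed as inhibition relative to vehicle.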
# [10] = NCI Yeast Anticancer Drug Screen. Data for the bub3 strain (AID 167); conditions: S. cerevisiae bub3 mutant strain, stronger effect = higher value
# Procedure, shortened: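 Inhibition values come from growth of compound-treated mutant yeast normalised to vehicle-treated controls.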
# [11] = NCI Yeast Anticancer Drug Screen. Data for the wt2 strain (AID 169);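 also: 0% = growth of vehicle-treated yeast cultures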; conditions: S. cerevisiae wt2 strain growth inhibition, stronger effect = higher value
# Procedure, shortened: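 Genetically defined yeast strains from a DNA-repair/cell-cycle panel were used. Compound-exposed yeast growth was measured, and the inhibition was calculated relative to vehicle treatment.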
# [12] = NCI Yeast Anticancer Drug Screen. Data for the mlh1 strain (AID 171);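 also: 0% = growth of vehicle-treated control cultures of the same strain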; conditions: S. cerevisiae mlh1 strain growth inhibition, stronger effect = higher value
# Procedure, shortened: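 Here the genetically defined yeast mutant is grown with each compound, and the extent to which its growth falls below that of vehicle-exposed cells is reported.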
# [13] = NCI Yeast Anticancer Drug Screen. Data for the sgs1 strain (AID 173);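 also: 0% = growth of vehicle-only control cultures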; conditions: S. cerevisiae sgs1 mutant, stronger effect = higher value
# Procedure, shortened: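 Relative growth inhibition, referenced to vehicle, was determined in a yeast strain with a defined alteration affecting DNA damage repair or cell cycle control after compound exposure.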
# [14] = NCI Yeast Anticancer Drug Screen. Data for the mlh1 rad18 strain (AID 175); conditions: S. cerevisiae mlh1 rad18 strain growth inhibition, stronger effect = higher value
# Procedure, shortened: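 In this whole-cell yeast screen, a strain with altered DNA damage repair is challenged with compound, and its growth is measured against matched vehicle-treated controls.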
# [15] = NCI Yeast Anticancer Drug Screen. Data for the rad18 strain (AID 177); conditions: S. cerevisiae rad18 mutant growth inhibition, stronger effect = higher value
# Procedure, shortened: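 Screen uses a yeast strain with a defined lesion in DNA damage repair; compound effect is read as loss of growth compared to untreated vehicle cultures.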
# [16] = NCI Yeast Anticancer Drug Screen. Data for the wt1 strain (AID 149);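 also: 0% = growth of vehicle-treated wt1 cultures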; conditions: S. cerevisiae wt1 strain (SPY 50644) growth inhibition, stronger effect = higher value
# Procedure, shortened: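 Vehicle-normalised growth inhibition; strain wt1; compound exposure.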
# [17] = at 5.0 µM (retest, dose inferred, filed as 0.5)
# [18] = at 50.0 µM (retest, dose inferred, filed as 5.0)
smiles,measurement,setting,value
O=P(C(=S)Nc1c(Cl)cccc1Cl)(c1ccccc1)c1ccccc1,growth inhibition,[1]; at 1.2 µM,21%
same,growth inhibition,[1]; at 3.7 µM,24%
same,growth inhibition,[1]; at 11.0 µM,22%
same,growth inhibition,[1]; at 33.0 µM,24%
same,growth inhibition,[1]; at 100.0 µM,97% (active)
same,growth inhibition,[2]; at 1.2 µM,6%
same,growth inhibition,[2]; at 3.7 µM,8%
same,growth inhibition,[2]; at 11.0 µM,24%
same,growth inhibition,[2]; at 33.0 µM,19%
same,growth inhibition,[2]; at 100.0 µM,31%
same,growth inhibition,[3]; at 1.2 µM,11%
same,growth inhibition,[3]; at 3.7 µM,-16%
same,growth inhibition,[3]; at 11.0 µM,-11%
same,growth inhibition,[3]; at 33.0 µM,-1%
same,growth inhibition,[3]; at 100.0 µM,95% (active)
same,growth inhibition,[4]; at 1.2 µM,20%
same,growth inhibition,[4]; at 3.7 µM,8%
same,growth inhibition,[4]; [17],73% (active)
same,growth inhibition,[4]; at 11.0 µM,14%
same,growth inhibition,[4]; at 33.0 µM,1%
same,growth inhibition,[4]; [18],99% (active)
same,growth inhibition,[4]; at 50.0 µM,87.7% (active)
same,growth inhibition,[4]; at 100.0 µM,95% (active)
same,growth inhibition,[5]; at 1.2 µM,5%
same,growth inhibition,[5]; at 3.7 µM,9%
same,growth inhibition,[5]; [17],71% (active)
same,growth inhibition,[5]; at 11.0 µM,14%
same,growth inhibition,[5]; at 33.0 µM,7%
same,growth inhibition,[5]; [18],99% (active)
same,growth inhibition,[5]; at 50.0 µM,91% (active)
same,growth inhibition,[5]; at 100.0 µM,94% (active)
same,growth inhibition,[6]; at 1.2 µM,-13%
same,growth inhibition,[6]; at 3.7 µM,-14%
same,growth inhibition,[6]; at 11.0 µM,-16%
same,growth inhibition,[6]; at 33.0 µM,-18%
same,growth inhibition,[6]; at 100.0 µM,94% (active)
same,growth inhibition,[7]; [17],-6%
same,growth inhibition,[7]; [18],95% (active)
same,growth inhibition,[7]; at 50.0 µM,88.3% (active)
same,growth inhibition,[8]; at 1.2 µM,8%
same,growth inhibition,[8]; at 3.7 µM,21%
same,growth inhibition,[8]; at 11.0 µM,15%
same,growth inhibition,[8]; at 33.0 µM,16%
same,growth inhibition,[8]; at 100.0 µM,95% (active)
same,growth inhibition,[9]; [17],41%
same,growth inhibition,[9]; [18],96% (active)
same,growth inhibition,[9]; at 50.0 µM,89.9% (active)
same,growth inhibition,[10]; at 1.2 µM,0%
same,growth inhibition,[10]; at 3.7 µM,4%
same,growth inhibition,[10]; [17],21%
same,growth inhibition,[10]; at 11.0 µM,14%
same,growth inhibition,[10]; at 33.0 µM,11%
same,growth inhibition,[10]; [18],75% (active)
same,growth inhibition,[10]; at 50.0 µM,89% (active)
same,growth inhibition,[10]; at 100.0 µM,97% (active)
same,growth inhibition,[11]; at 1.2 µM,21%
same,growth inhibition,[11]; at 3.7 µM,8%
same,growth inhibition,[11]; at 11.0 µM,15%
same,growth inhibition,[11]; at 33.0 µM,35%
same,growth inhibition,[11]; at 100.0 µM,96% (active)
same,growth inhibition,[12]; at 1.2 µM,10%
same,growth inhibition,[12]; at 3.7 µM,10%
same,growth inhibition,[12]; at 11.0 µM,0%
same,growth inhibition,[12]; at 33.0 µM,6%
same,growth inhibition,[12]; at 100.0 µM,95% (active)
same,growth inhibition,[13]; at 1.2 µM,25%
same,growth inhibition,[13]; at 3.7 µM,13%
same,growth inhibition,[13]; at 11.0 µM,3%
same,growth inhibition,[13]; at 33.0 µM,18%
same,growth inhibition,[13]; at 100.0 µM,95% (active)
same,growth inhibition,[14]; [17],60%
same,growth inhibition,[14]; [18],98% (active)
same,growth inhibition,[14]; at 50.0 µM,87.2% (active)
same,growth inhibition,[15]; at 1.2 µM,-12%
same,growth inhibition,[15]; at 3.7 µM,-20%
same,growth inhibition,[15]; at 11.0 µM,-22%
same,growth inhibition,[15]; at 33.0 µM,-12%
same,growth inhibition,[15]; at 100.0 µM,96% (active)
CC(C)=CCC/C(C)=C/CN1C(=O)C=CC1=O,growth inhibition,[1]; at 1.2 µM,9%
same,growth inhibition,[1]; at 3.7 µM,36%
same,growth inhibition,[1]; at 11.0 µM,99% (active)
same,growth inhibition,[1]; at 33.0 µM,99% (active)
same,growth inhibition,[1]; at 100.0 µM,99% (active)
same,growth inhibition,[16]; at 1.2 µM,2%
same,growth inhibition,[16]; at 3.7 µM,29%
same,growth inhibition,[16]; at 11.0 µM,100% (active)
same,growth inhibition,[16]; at 33.0 µM,100% (active)
same,growth inhibition,[16]; at 100.0 µM,99% (active)
same,growth inhibition,[3]; at 1.2 µM,-3%
same,growth inhibition,[3]; at 3.7 µM,18%
same,growth inhibition,[3]; at 11.0 µM,100% (active)
same,growth inhibition,[3]; at 33.0 µM,100% (active)
same,growth inhibition,[3]; at 100.0 µM,100% (active)
same,growth inhibition,[4]; at 1.2 µM,7%
same,growth inhibition,[4]; at 3.7 µM,42%
same,growth inhibition,[4]; [17],13%
same,growth inhibition,[4]; at 11.0 µM,99% (active)
same,growth inhibition,[4]; at 33.0 µM,99% (active)
same,growth inhibition,[4]; [18],98% (active)
same,growth inhibition,[4]; at 50.0 µM,99.7% (active)
same,growth inhibition,[4]; at 100.0 µM,99% (active)
same,growth inhibition,[5]; at 1.2 µM,-3%
same,growth inhibition,[5]; at 3.7 µM,17%
same,growth inhibition,[5]; [17],-16%
same,growth inhibition,[5]; at 11.0 µM,99% (active)
same,growth inhibition,[5]; at 33.0 µM,100% (active)
same,growth inhibition,[5]; [18],99% (active)
same,growth inhibition,[5]; at 50.0 µM,99.7% (active)
same,growth inhibition,[5]; at 100.0 µM,100% (active)
same,growth inhibition,[6]; at 1.2 µM,14%
same,growth inhibition,[6]; at 3.7 µM,53%
same,growth inhibition,[6]; at 11.0 µM,100% (active)
same,growth inhibition,[6]; at 33.0 µM,100% (active)
same,growth inhibition,[6]; at 100.0 µM,100% (active)
same,growth inhibition,[7]; [17],36%
same,growth inhibition,[7]; [18],99% (active)
same,growth inhibition,[7]; at 50.0 µM,99.5% (active)
same,growth inhibition,[8]; at 1.2 µM,-13%
same,growth inhibition,[8]; at 3.7 µM,5%
same,growth inhibition,[8]; at 11.0 µM,81% (active)
same,growth inhibition,[8]; at 33.0 µM,99% (active)
same,growth inhibition,[8]; at 100.0 µM,99% (active)
same,growth inhibition,[9]; [17],-29%
same,growth inhibition,[9]; [18],99% (active)
same,growth inhibition,[9]; at 50.0 µM,99.3% (active)
same,growth inhibition,[10]; at 1.2 µM,10%
same,growth inhibition,[10]; at 3.7 µM,37%
same,growth inhibition,[10]; [17],-24%
same,growth inhibition,[10]; at 11.0 µM,99% (active)
same,growth inhibition,[10]; at 33.0 µM,99% (active)
same,growth inhibition,[10]; [18],99% (active)
same,growth inhibition,[10]; at 50.0 µM,99.4% (active)
same,growth inhibition,[10]; at 100.0 µM,99% (active)
same,growth inhibition,[11]; at 1.2 µM,24%
same,growth inhibition,[11]; at 3.7 µM,76% (active)
same,growth inhibition,[11]; at 11.0 µM,100% (active)
same,growth inhibition,[11]; at 33.0 µM,99% (active)
same,growth inhibition,[11]; at 100.0 µM,99% (active)
same,growth inhibition,[12]; at 1.2 µM,-8%
same,growth inhibition,[12]; at 3.7 µM,15%
same,growth inhibition,[12]; at 11.0 µM,98% (active)
same,growth inhibition,[12]; at 33.0 µM,99% (active)
same,growth inhibition,[12]; at 100.0 µM,99% (active)
same,growth inhibition,[13]; at 1.2 µM,20%
same,growth inhibition,[13]; at 3.7 µM,48%
same,growth inhibition,[13]; at 11.0 µM,99% (active)
same,growth inhibition,[13]; at 33.0 µM,100% (active)
same,growth inhibition,[13]; at 100.0 µM,99% (active)
same,growth inhibition,[14]; [17],69%
same,growth inhibition,[14]; [18],98% (active)
same,growth inhibition,[14]; at 50.0 µM,99.3% (active)
same,growth inhibition,[15]; at 1.2 µM,4%
same,growth inhibition,[15]; at 3.7 µM,32%
same,growth inhibition,[15]; at 11.0 µM,99% (active)
same,growth inhibition,[15]; at 33.0 µM,99% (active)
same,growth inhibition,[15]; at 100.0 µM,99% (active)
